Test results published in PubChem BioAssay.
Calls of active or inactive are those of the source.

Columns and labels:
[1] = test system: Human papillomavirus type 1a protein E7 (residues 44-93); test: small molecules binding HPV E7 44-93 – biochemical, small-molecule microarray, residues 44-93, 635 nm fluorescence, primary screen (AID 1108); details: fluorescence 635 nm, higher = more signal;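 note: E7 fragment applied at 1 µg/mL in TBST for 1 h at 4 C; score combines spot fluorescence with its signal to noise ratio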
[2] = hepatitis C replication reporter changes, two-sided – Huh7 cells, luciferase reporter, HCV replication inhibitor project, primary screen (AID 1109); details: Huh7 HCV replicon luciferase reporter, 48 h; higher = more signal;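 note: huh7 hepatoma cells harbouring a luciferase neomycin HCV replicon reporter; luciferase luminescence as measure of HCV replicon replication; test concentration not given here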
[3] = target: Left-right determination factor 2 (Homo sapiens) (UniProt O00292); test: small molecules binding LEFTY2 protein – biochemical, small-molecule microarray, 635 nm fluorescence scan, primary screen (AID 1110); details: higher = more signal
Sequence of Left-right determination factor 2 (Homo sapiens) (O00292 whole entry, looked up): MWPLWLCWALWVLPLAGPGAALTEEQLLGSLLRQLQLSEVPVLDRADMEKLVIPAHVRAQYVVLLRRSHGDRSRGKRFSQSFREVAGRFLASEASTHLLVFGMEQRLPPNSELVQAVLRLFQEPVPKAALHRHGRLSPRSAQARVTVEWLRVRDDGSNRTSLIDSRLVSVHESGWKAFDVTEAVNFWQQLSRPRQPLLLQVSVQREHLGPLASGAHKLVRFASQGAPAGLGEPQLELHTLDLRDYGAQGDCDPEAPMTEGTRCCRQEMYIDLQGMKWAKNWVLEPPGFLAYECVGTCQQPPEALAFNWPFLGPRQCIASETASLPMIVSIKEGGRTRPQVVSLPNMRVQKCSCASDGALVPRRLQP

[4] = target: Calmodulin-1 (Homo sapiens) (UniProt P0DP23); test: small molecules binding calmodulin-1 with EGTA – biochemical, small-molecule microarray, Cy5-labelled CALM1, profiling panel (AID 1111); details: Cy5-CALM1 binding fluorescence, higher = more signal;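 note: labelled calmodulin applied in Tris saline Tween buffer holding calcium plus EGTA and DTT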
[5] = target: Calmodulin-1 (Homo sapiens) (UniProt P0DP23); test: small molecules binding Ca-loaded calmodulin-1 – biochemical, small-molecule microarray, Cy5-labelled CALM1, plus calcium, artefact control for SMM control-protein annotation, profiling panel (AID 1112); details: Cy5-CALM1 binding fluorescence, higher = more signal;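 note: score merges spot fluorescence with signal to noise from triplicate slides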
[6] = probe aWnt5a binding to arrayed compounds – biochemical, biotinylated probe, 635/667 nm fluorescence, primary screen (AID 1113); details: small-molecule microarray, higher = more signal;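 note: score merges 667 nm fluorescence intensity with signal-to-noise per printed feature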
[7] = probe aShh binding to arrayed compounds – biochemical, biotinylated probe, 635/667 nm fluorescence, primary screen (AID 1114); details: small-molecule microarray, higher = more signal;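 note: probe is biotin-labelled aShh protein from a stem cell growth factor screen; measures binding of labelled protein to compounds printed on the slide; score merges feature fluorescence at 667 nm with signal-to-noise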
[8] = probe aNog binding to arrayed compounds – biochemical, biotinylated probe, 635/667 nm fluorescence, primary screen (AID 1115); details: small-molecule microarray, higher = more signal;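 note: probe is biotinylated aNog protein used at 0.15 µg/mL for 1 h at 4 C; z-score combines 667 nm fluorescence of each spot with its signal to noise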
[9] = target: Torsin-1A-interacting protein 1 (Homo sapiens) (UniProt Q5JTV8); test: compound microarray binding of lysate hLAP1 – cell lysate, small-molecule microarray, COS7 lysate, 635/667 nm fluorescence, primary screen (AID 1116); details: 635 nm fluorescence, higher = more signal
Sequence of Torsin-1A-interacting protein 1 (Homo sapiens) (Q5JTV8 whole entry, looked up): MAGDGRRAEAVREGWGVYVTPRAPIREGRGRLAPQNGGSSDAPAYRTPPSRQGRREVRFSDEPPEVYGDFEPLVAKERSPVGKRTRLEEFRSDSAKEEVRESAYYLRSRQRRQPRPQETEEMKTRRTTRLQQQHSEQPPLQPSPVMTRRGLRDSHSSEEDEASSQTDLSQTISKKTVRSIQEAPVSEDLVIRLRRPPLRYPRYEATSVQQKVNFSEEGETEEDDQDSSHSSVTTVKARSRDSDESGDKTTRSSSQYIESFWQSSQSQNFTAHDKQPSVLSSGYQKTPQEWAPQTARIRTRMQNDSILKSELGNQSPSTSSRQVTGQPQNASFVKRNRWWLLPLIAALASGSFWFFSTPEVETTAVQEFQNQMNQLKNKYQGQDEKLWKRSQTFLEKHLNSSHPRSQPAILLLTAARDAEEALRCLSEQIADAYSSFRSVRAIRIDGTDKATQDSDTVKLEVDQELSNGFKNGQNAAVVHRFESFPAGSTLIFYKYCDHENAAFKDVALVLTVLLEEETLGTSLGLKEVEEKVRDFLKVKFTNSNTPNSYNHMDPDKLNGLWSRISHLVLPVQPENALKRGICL

[10] = target: Alpha-bungarotoxin (Bungarus multicinctus) (UniProt P60615); test: compounds binding labelled alpha-BTX control protein – biochemical, small-molecule microarray, Alexa647 label, 635/667 nm fluorescence, artefact control for SMM control protein annotation, profiling panel (AID 1117); details: alpha-BTX-A647 binding fluorescence, higher = more signal
Sequence of Alpha-bungarotoxin (Bungarus multicinctus) (P60615 whole entry, looked up): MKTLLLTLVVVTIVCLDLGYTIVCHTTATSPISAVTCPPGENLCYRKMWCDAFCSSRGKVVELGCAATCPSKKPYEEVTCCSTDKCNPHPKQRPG

Albumin (Bos taurus) = Albumin (Bos taurus) (UniProt P02769); test: compounds binding labelled BSA control protein – biochemical, small-molecule microarray, Alexa647 label, 635/667 nm fluorescence, artefact control for SMM control protein annotation, profiling panel (AID 1118); details: BSA-A647 binding, fluorescence 635 nm, higher = more signal;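 note: score merges 667 nm emission intensity and signal-to-noise per printed compound spot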
Sequence of Albumin (Bos taurus) (P02769 whole entry, looked up): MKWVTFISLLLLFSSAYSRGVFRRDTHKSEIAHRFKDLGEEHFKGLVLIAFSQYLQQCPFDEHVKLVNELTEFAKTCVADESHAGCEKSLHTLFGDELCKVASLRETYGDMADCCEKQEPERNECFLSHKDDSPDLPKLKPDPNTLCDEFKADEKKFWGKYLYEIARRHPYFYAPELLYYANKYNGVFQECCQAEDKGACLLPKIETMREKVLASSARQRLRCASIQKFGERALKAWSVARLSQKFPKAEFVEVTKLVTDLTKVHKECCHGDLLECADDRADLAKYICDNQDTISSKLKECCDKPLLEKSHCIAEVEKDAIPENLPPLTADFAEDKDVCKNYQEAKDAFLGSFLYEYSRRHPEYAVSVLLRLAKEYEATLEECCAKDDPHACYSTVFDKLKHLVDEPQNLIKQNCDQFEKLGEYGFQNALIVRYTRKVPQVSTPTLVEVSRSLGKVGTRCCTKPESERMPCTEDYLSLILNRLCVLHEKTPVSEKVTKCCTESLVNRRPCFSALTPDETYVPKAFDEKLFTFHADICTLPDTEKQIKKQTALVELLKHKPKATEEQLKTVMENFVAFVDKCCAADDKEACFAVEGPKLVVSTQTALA

[11] = probe aXIP binding to arrayed compounds – biochemical, NeuroSMM set, 635/667 nm fluorescence, primary screen (AID 1119); details: small-molecule microarray, higher = more signal, called active from +8 up or from −8 down;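 note: probe is the protein aXip251-270 applied at 1 µg/mL to compound-printed slides; binding of probe to printed compounds measured as 667 nm fluorescence plus signal to noise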
[12] = probe aNOTCH3 binding on compound microarray – biochemical, small-molecule microarray, 635/667 nm fluorescence, primary screen (AID 1120); details: higher = more signal;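 note: probe is a biotin-tagged antibody raised against NOTCH3 rather than NOTCH3 protein; score merges spot fluorescence near 667 nm with spot signal to noise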
[13] = probe aNOTCH2 binding on compound microarray – biochemical, small-molecule microarray, 635/667 nm fluorescence, primary screen (AID 1121); details: higher = more signal;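 note: score merges feature fluorescence read at 667 nm with its signal to noise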
[14] = target: Carbonic anhydrase 2 (Homo sapiens) (UniProt P00918); test: compounds binding carbonic anhydrase 2 – biochemical, small-molecule microarray, Alexa647-labelled CAII, profiling panel (AID 1122); details: CAII-A647 binding fluorescence, higher = more signal
[15] = COS7 lysate on small-molecule microarray, probe aHis, 635 nm (AID 1123); details: COS7 cell lysate, fluorescence, higher = more signal;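 note: z-score combines 667nm fluorescence intensity with signal-to-noise per printed compound spot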
[16] = probe aLAP1 signal on lysate-treated microarray – cell lysate, small-molecule microarray, COS7 lysate, primary screen (AID 1124); details: probe aLAP1, fluorescence, higher = more signal;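 note: lysate comes from COS7 cells expressing LAP1 and is applied at 0.3 µg/mL; score merges spot fluorescence near 667 nm with signal-to-noise over triplicate slides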
Sam68 (KHDRBS1) = test: compounds binding KHDRBS1 protein – biochemical, small-molecule microarray, 635 nm fluorescence, primary screen (AID 1125); details: higher = more signal;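 note: score merges 667 nm channel intensity with signal to noise over triplicate slides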
[17] = test system: Chordin-like protein 2 (CHRDL2); test: compounds binding chordin-like 2 – biochemical, small-molecule microarray, 635 nm fluorescence, primary screen (AID 1126); details: fluorescence 635 nm, higher = more signal;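 note: printed compound slides probed with Chrdl2 protein at 4 µg/mL for 1 h at 4 C; score merges 667 nm emission intensity with signal to noise over three replicate slides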
[18] = target: Concanavalin-A (Canavalia ensiformis) (UniProt P02866); test: compounds binding concanavalin A lectin – biochemical, small-molecule microarray, Alexa647 label, 635 nm, artefact control for SMM control protein annotation, primary screen (AID 1127); details: ConA-A647 binding fluorescence, higher = more signal;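 note: z combines 667 nm emission intensity with signal-to-noise across three replicate slides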
Sequence of Concanavalin-A (Canavalia ensiformis) (P02866 whole entry, looked up): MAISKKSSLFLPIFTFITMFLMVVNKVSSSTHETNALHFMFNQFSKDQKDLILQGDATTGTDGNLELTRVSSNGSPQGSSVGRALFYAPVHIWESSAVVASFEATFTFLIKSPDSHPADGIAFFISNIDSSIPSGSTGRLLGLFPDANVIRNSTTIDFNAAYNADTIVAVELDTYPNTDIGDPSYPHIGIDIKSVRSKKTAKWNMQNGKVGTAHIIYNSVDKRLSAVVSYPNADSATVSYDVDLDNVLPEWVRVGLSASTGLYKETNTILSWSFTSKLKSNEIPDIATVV

SMILES | composite z-score [1] | z-score [2] | composite z-score [3] | composite z-score [4] | composite z-score [5] | composite z-score [6] | composite z-score [7] | composite z-score [8] | composite z-score [9] | composite z-score [10] | composite z-score (Albumin (Bos taurus)) | composite Z-score [11] | composite z-score [12] | composite z-score [13] | composite z-score [14] | composite z-score [15] | composite z-score [16] | composite z-score (Sam68 (KHDRBS1)) | composite z-score [17] | composite z-score [18]
O=C1O[C@H](c2ccccc2)[C@H](c2ccccc2)N2[C@H]1[C@@H](C(=O)N1CCCCCCC1)[C@]1(C(=O)Nc3ccccc31)[C@H]2c1ccc(O)cc1 | 1.52 | -1.09 | 1.86 | 3.09 | 1.64 | 1.63 | 3.71 | 3.66 | 5.68 | 3.36 | 0.052 | 8.41 (active) | 2.34 | 1.24 | 0.764 | 4.65 | 1.65 | 1.31 | 1.71 | 1.17
CCCNC(=O)[C@@]1(Sc2ccc(C)cc2)CC(=O)N(Cc2ccccc2)[C@@H]1c1ccc(CO)cc1I | 1.17 | -2.64 | -0.045 | -0.296 | 0.143 | -0.0758 | -0.1 | 0.225 | 0.285 | 1.19 | -0.793 | -0.163 (inactive) | 0.147 | -0.115 | 0.405 | 0.644 | 1.01 | 0.827 | 0.678 | 0.082
COC(=O)c1c(CC[C@@H](CO)NC(=O)N[C@@H](C)Cn2cc(C3(O)CCCC3)nn2)oc(C(C)=O)c1C(=O)OC | 0.467 | 0.884 | 0.0541 | -0.186 | -0.467 | -0.0758 | -0.0709 | -0.368 | 0.711 | 0.282 | 0.815 | 0.42 (inactive) | 0.276 | -0.204 | 0.672 | 2.66 | 0.0377 | 0.481 | -0.425 | 0.484
O=C1O[C@@H](c2ccccc2)[C@@H](c2ccccc2)N2[C@@H](c3ccc(O)cc3)[C@]3(C(=O)Nc4ccc(C#CC5(O)CCCCCC5)cc43)[C@@H](C(=O)N3CCN(c4ncccn4)CC3)[C@H]12 | 1.4 | -0.843 | 0.114 | 1.03 | 0.137 | -0.0721 | 0.255 | 0.146 | 1.18 | 1.21 | 0.77 | 0.95 (inactive) | -0.0558 | -0.123 | 0.604 | 1.87 | 0.333 | 1.31 | -0.106 | 1.13
CO[C@H]1O[C@H](CO)[C@@H](OC(=O)c2ccc(Br)cc2)[C@@H]2OC(=O)[C@H](Cc3cccc(Br)c3)C/C=C/C[C@@H](Cc3cccc(Br)c3)C(=O)O[C@@H]12 | 0.549 | -2.15 | 0.985 | 0.622 | 0.0872 | -0.113 | 0.317 | -0.172 | 0.323 | 0.867 | 0.695 | 0.528 (inactive) | 0.119 | -0.0486 | 0.439 | 0.806 | 0.72 | 1.18 | 0.511 | 0.583
Cc1ccc(S[C@]2(C(=O)NCC(C)C)CC(=O)N(C3CCCCC3)[C@@H]2c2ccc(CO)cc2I)cc1 | 1.35 | -2.6 | 0.261 | 1.73 | 0.549 | 0.02 | -0.188 | -0.471 | 0.703 | 0.0462 | 0.812 | 0.209 (inactive) | -0.246 | -0.0862 | 0.637 | 1.51 | 0.738 | 1.28 | -0.0402 | 0.88
OCCCC1=CC(c2cccs2)N(Cc2cccc(OC(F)(F)F)c2)CC1 (stereo not given) | -0.571 | -2.1 | -0.0424 | -0.957 | 0.639 | -0.13 | -0.221 | 1.41 | -0.0673 | -0.0302 | 0.659 | -0.0774 (inactive) | -0.147 | 0.072 | 0.389 | 0.0426 | 0.144 | -0.184 | -0.258 | -0.659
CN1C(=O)C2C=CC(C(O)C3CCCCC3)N(N(c3ccccc3)c3ccccc3)C2C1=O (stereo not given) | -1.93 | -0.15 | -0.939 | 0.142 | 0.405 | 0.204 | 0.117 | 0.0294 | 0.0416 | -0.232 | -0.0103 | 0.54 (inactive) | 0.367 | 0.232 | 0.72 | 2.56 | 1.21 | -0.864 | -1.04 | -1.27
Cc1ccc(F)cc1S(=O)(=O)N[C@@H]1CCN(C(=O)c2ccc(OC(C)C)cc2)C1 | 0.801 | -0.0287 | 1.08 | 0.237 | -0.603 | -0.032 | 0.0121 | -0.425 | 0.521 | 0.247 | 0.0765 | -0.107 (inactive) | 0.116 | -0.184 | -0.0494 | 0.644 | 0.194 | 1.13 | 0.686 | 0.0897
C=CCC(OC(C)=O)[C@@H]1[C@@H](N(Cc2ccc(-c3ccccc3)cc2)C(=O)c2cccc3ccccc23)c2cc(OCCCO)ccc2N1C(=O)c1ccc2ccccc2n1 (stereo not given in full) | 0.0254 | -0.281 | -0.319 | 0.367 | 1.01 | -0.224 | -0.2 | -0.158 | 0.0708 | 0.382 | 0.028 | -0.119 (inactive) | 0.0306 | -0.16 | 0.212 | 0.621 | 0.546 | -0.168 | 0.165 | -0.0782
CCCCC=C[C@@H](NC(=O)CCc1ccccc1)c1ccccc1 | 1.38 | -2.6 | 0.151 | 0.504 | 0.57 | 0.145 | 1.11 | 1.11 | 1.49 | 1.19 | 0.585 | 1.46 (inactive) | 0.23 | 0.0409 | 0.689 | 2.37 | 0.785 | 1.2 | 0.0782 | 1.12
CCCCC(=C=CC[C@H](O)c1cccc(OCCO)c1)C[C@H](O)COCc1ccccc1 | 0.49 | -1.88 | -0.466 | -0.59 | -0.897 | -0.148 | -0.154 | -0.397 | -0.432 | -0.283 | 0.92 | 0.11 (inactive) | -0.179 | -0.107 | 0.697 | 0.972 | -0.501 | 0.435 | -0.592 | 0.0194
